Values joined by “and” are separate entries in the source; they are usually repeats but may differ in a detail not shown here. Identical values can stand only once. Out of some 360,000 compounds screened, about 3,600 (1%) were called active.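 Rule for the calls: active = compounds whose plate-normalised and pattern-corrected inhibition of the luciferase reporter signal at the single screening dose is 50% or more; inactive = the rest.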 Many of the other results were omitted from the sample, so actives are more common in it than they were.
assay: TROY pathway blockers in reporter cells – Q293 LMP1-TROYcd cells, NF-kB luciferase, uHTS, primary screen (AID 1347056); settings: 4 h, at 10 µM, active compounds read high

inhibition, inactive:
CCCN(CCC)CCNC(=O)c1cc2c(C)nc3ccccc3c2o1 -8.54%
OC[C@@H]1CN(Cc2cccs2)C[C@H](n2cnc3c(NC4CCCC4)ncnc32)O1 -12%
CCC(=O)Nc1ccccc1C(=O)N1CCN(Cc2ccccc2)CC1 12.5%
Cc1ccc(-c2cc(N)on2)cc1 -41.2%
Cc1nn(C(C)(C)C)c(OC(=O)CC(C)C)c1S(=O)(=O)c1ccccc1 12.4%
NC1=NC(=O)S/C1=C\c1ccc(O)cc1 -17.8%
Cc1ccc2nc(SCc3nnc(-c4ccccc4[N+](=O)[O-])o3)c(C#N)cc2c1 2.86%
O=C(COC(=O)Cn1[nH]c(=O)c2ccccc2c1=O)Nc1c(Cl)cccc1C(F)(F)F -7.36%
Nc1nc(NCc2ccccc2)n(-c2ccccc2)n1 11.4%
Cc1cc(Nc2cccc(C)c2C)n2ncnc2n1 3.52%
CCn1c(SCc2cccc(C(=O)O)c2)nnc1-c1ccc(Cl)cc1 6.17%
CC(=O)Nc1ccc(/C(C)=N/NC(=O)CN(c2ccccc2Br)S(C)(=O)=O)cc1 8.85%
Cc1ccc(S(=O)(=O)N(CC(=O)Nc2cccc([N+](=O)[O-])c2)Cc2ccc(Cl)cc2)cc1 44.3%
CN(CC(=O)NC1CCCC1)S(=O)(=O)c1cnc[nH]1 7.95%
O=C(CSc1ncnc2scc(-c3ccccc3)c12)NCc1ccc2c(c1)OCO2 22.3%
C/C(=N\Nc1nc(Nc2ccccc2)nc(N2CCOCC2)n1)c1cccs1 -8.45%
Cc1onc(-c2ccc(Cl)cc2)c1-c1ccnn1S(=O)(=O)c1ccc(Cl)cc1 -10.7%
CC(=O)N1CCN(c2ccccc2NC(=S)NC(=O)c2cc3ccccc3o2)CC1 5.79%
CCOC(=O)c1ccc(NC(=S)N2CCN(c3ccccn3)CC2)cc1 -15.3%
CN1CCN(S(=O)(=O)c2cccc(C(=O)Nc3cccc(S(N)(=O)=O)c3)c2)CC1 14.3%
C/C(CC(=O)NC(C)(C)C)=N\NC(=O)c1ccco1 -29.8%
Cc1ccc(S(=O)(=O)Oc2ccc(/C=N/NC(=O)c3c(Cl)cnn3C)cc2)cc1 -1.06%
O=C1CCCN1C(=O)COc1ccc([N+](=O)[O-])cc1 9.48%
O=C(Nc1ccccc1F)c1ccc(Cn2cc(Br)cn2)cc1 -34.2%
O=C(c1noc2c1CCCC2)N1CCc2ccccc2C1 -14.7%
CN(C)C(=O)c1ccc2c(c1)C1C3CCC(C3)C1C(c1ccccc1)N2 (configuration not stated) -1.11%
Cc1cc(S(=O)(=O)NC2CCCCC2)ccc1OCC(=O)NCc1cccnc1 -5.71%
CCOc1ccc(C2c3[nH]c4ccccc4c3CCN2Cc2cccn2-c2ncccn2)cc1 (configuration not stated) 47.5%
O=C(NCCCN1CCN(Cc2ccccc2)CC1)C1CCN(S(=O)(=O)N2CCCC2)CC1 -13%
O=C(NCc1ccc(F)cc1)c1cc(C2CCCCN2C(=O)c2cccs2)on1 (configuration not stated) -13.9%
Cc1noc(C)c1S(=O)(=O)N1CCCC(C(=O)Nc2nccs2)C1 (configuration not stated) -32.5%
CCC1=[N+]([O-])C(C)(/C(C)=N\O)N(O)C1(C)C (configuration not stated) -4.1%
COc1ccc(C)cc1NC(=O)CSc1cccc[n+]1[O-] 13%
COC(c1ccccc1)(c1ccccc1)C(Oc1nc(C)cc(C)n1)C(=O)O (configuration not stated) 4.6%
CCOc1cccc(/C=C/c2ccc3ccccc3n2)c1OC(C)=O 33.9%
O=C(Nc1nnc(C2CC2)s1)C1=NN(C2CCS(=O)(=O)C2)C(=O)CC1 (configuration not stated) -9.87%
Fc1ccc2nc(-c3ccccc3)nc(SCc3nnc(-c4ccccc4)o3)c2c1 -9.52%
COc1ccc(NC(=O)CCCN2C(=O)C(c3ccccc3)Oc3cccnc32)cc1 (configuration not stated) -2.33%
Cc1ccc2oc(=O)c3cnn(CC(=O)N4CCCCCC4)c3c2c1 6.16%
Cc1nc2cc(NC(=O)CSc3nc4c(C)cccc4cc3C#N)ccc2s1 4.28%
CCN(C(=O)CSc1nnnn1-c1ccccc1OC)C1CCS(=O)(=O)C1 (configuration not stated) -12.8%
CN1CCN(c2ccncc2S(=O)(=O)N2CCCC2)CC1 -13.2%
CCOC(=O)N1CCN(Cc2nc3ccc([N+](=O)[O-])cc3c(=O)n2-c2cccc(OC)c2)CC1 5.96%
CC1(Cc2ccccc2C#N)C(=O)Nc2ccc(-c3ccc4[nH]ccc4c3)cc21 (configuration not stated) 24.8%
O=C(C1CCC1)N1CCN(S(=O)(=O)c2ccc([N+](=O)[O-])cc2)CC1 -10.9%
CN1CCN(C(=O)c2ccc(-c3ccc(Br)cc3)o2)CC1 -59.3%
O=C(NCc1ccccc1)c1onc(CSc2ccncc2)c1C(=O)NCc1ccccc1 -21.8%
COc1ccccc1CNC(=O)CN1CCC(n2cnc3cc(F)ccc32)CC1 2.42%
CC(NC(=S)Nc1ccc(OC(F)F)cc1)c1ccc(F)cc1 (configuration not stated) -5.08%
O=C(Cc1coc2ccc3ccccc3c12)NCc1cccs1 -38.6%
NC(=O)c1cc(S(=O)(=O)N2CCCC2)ccc1OCc1ccc(F)cc1 -16.9%
C/C(=N\NC(=O)c1ccc(NS(=O)(=O)c2cccs2)cc1)c1ccc2ccccc2c1 -29.3%
COC(=O)[C@@H]1C[C@H]2CC[C@H](O)C[C@H]2N1Cc1ccc(N2CCN(C)CC2)cc1 4.5%
Cc1cccc(N2CCN(C(c3ccccc3)c3nnnn3CC3CCCO3)CC2)c1C (configuration not stated) -7.74%
COc1ccc(OC)c(C(=O)NC2CCCc3c2cnn3-c2cc(C)cc(C)c2)c1 (configuration not stated) -13.7%
COCCNc1nc(NCc2ccc(NC(C)=O)cc2)c2sccc2n1 8.19%
COC(=O)c1sccc1NS(=O)(=O)c1ccc(F)cc1F 10.6%
COc1ccccc1NC(=O)N1CCCC1C(=O)NCc1cccs1 (configuration not stated) 7.15%
CC(OC(=O)c1ccccc1NCCO)C(=O)Nc1ccnn1C(C)C (configuration not stated) 4.88%
Nc1nnc(SCC(=O)NC2CCCc3ccccc32)s1 (configuration not stated) 21%
CC1(C)C/C(=C(/C#N)C(N)=O)CCO1 -13.2%
C[C@@H]1CC[C@]2(O[C@@H](CCO)C[C@H](O)[C@H]2O)O1 0.26%
COc1ccc(Br)cc1CN1CCN(C(=O)c2cccc(OC)c2OC)CC1 -1.16%
CCOC(=O)C1CCCN(C(=O)c2ccc(C)c(F)c2)CC1 (configuration not stated) 1.56%
COc1cccc(N2CCN(C(=O)C3CCCN(S(=O)(=O)c4cnc[nH]4)C3)CC2)c1 (configuration not stated) -3.43%
CCOCCCNC(=S)N1CCC(NC(=O)C2CCCCC2)CC1 10.6%
CN1C(=O)/C(=C/C=C2\SCCN2C)OC1=S -2.27%
CCN(CCCNC(=O)C1CCN(S(=O)(=O)c2cnc[nH]2)CC1)c1ccccc1 -0.34%
O=C(O)CN1c2cccc3cccc(c23)S1(=O)=O 18%
CN1OC[C@@H]2CN(S(=O)(=O)c3cccc4ccccc34)[C@H](c3ccc(N4CCCCC4)cc3)C[C@@H]21 14.6%
Cc1ccc(NNC(=O)C2CCC2)cc1C -8.76%
C#C[C@]1(O)CC[C@H]2[C@@H]3CCC4=CC(=O)CC[C@@H]4[C@H]3CC[C@@]21CC -7.9% and -4.22%

inhibition, active:
N/C(=N\OC(=O)Cc1ccc([N+](=O)[O-])cc1)c1ccccn1 71.7%
N#CC(C(=O)c1ccc(S(=O)(=O)N2CCCCCC2)cc1)c1nc2ccccc2[nH]1 (configuration not stated) 51.6%
COc1ccc(CCNc2cc(N3CCN(C(=O)c4ccccc4OC)CC3)ccc2[N+](=O)[O-])cc1OC 64%
Cc1ccc(-c2cn3cc(C)ccc3n2)cc1 86.4%
COc1ccccc1-n1nnnc1S(=O)(=O)Cc1ccc(Cl)cc1 68.3%
O=C(Oc1ccc(-c2nc(-c3ccccn3)no2)cc1)c1ccccc1 60%
O=C(Nc1cccnc1)c1noc2c1CCCCC2 64.2%
O=C(CN1C(=O)/C(=C\c2ccccc2F)SC1=S)Nc1nc2ccccc2s1 68.3%
CC(=O)c1c(C)[nH]c(C(=O)OCC(=O)Nc2sc3c(c2C#N)CCCC3)c1C 52.3%
Cc1cccc(NS(=O)(=O)c2ccc(-c3cnc(C4CC4)o3)cc2)c1 50.5%
O=C(NC1CC1)c1cccc(Br)c1 79.2%
CCN1CCN(CCNC(=O)c2ccc(/C=C3/Sc4ccccc4N(Cc4cccc(C)c4)C3=O)cc2)CC1 50.6%
CCSc1nsc(NC(=O)Nc2cccc(C(C)=O)c2)n1 67.1%
COc1ccc(C(C#N)=C2C=CC(=NO)c3ccccc32)cc1 69.6%
c1ccc(-c2nnc(SCc3nc4ccccc4[nH]3)o2)cc1 57.9%
COc1ccc(Nc2ncnc3ccc(Br)cc23)c(OC)c1 84.4%
Cc1cccc(NC(=S)NCc2ccc3[nH]c4c(c3c2)CCCC4)c1 63.8%
COc1cccc(/C=C/c2ccc3ccccc3n2)c1OC(C)=O 54.2%
COc1cccc2c(C)c(C(=O)O)[nH]c12 74.3%
CC(C)c1ccc2c(c1)c(SC(C)(C)C)c(CC(C)(C)C(=O)O)n2Cc1ccc(Cl)cc1 65.6%

Reference: PubChem BioAssay AID1347056 (Sanford-Burnham Center for Chemical Genomics, 2019)
